The test system of this experiment is MDA-MB-231. As to the kind of experiment: relative cell viability, compound alone, vs DMSO (fraction of DMSO control); higher = less growth inhibition. As to conditions: 72 h.
The compound `CC(C)=CCC[C@](C)(O)[C@H]1CC[C@]2(C)[C@@H]1[C@H](O)C[C@@H]1[C@@]3(C)CC[C@H](O)C(C)(C)[C@@H]3[C@@H](O)C[C@]12C` [(20S)-Protopanaxatriol] registered a relative cell viability of 1.
The result for `CC(C)c1nc(N(C)S(C)(=O)=O)nc(-c2ccc(F)cc2)c1/C=C/[C@@H](O)C[C@@H](O)CC(=O)O` [Rosuvastatin] reads 0.871.
The result for `Cc1c(C)c2c(c(C)c1O)CCC(C)(COc1ccc(CC3SC(=O)NC3=O)cc1)O2` (stereo unspecified) [Troglitazone] reads 0.984.
On to `CC(C)CCC[C@@H](C)[C@H]1CC[C@H]2[C@@H]3CCC4=CC(=NO)CC[C@]4(C)[C@H]3CC[C@]12C` [Olesoxime], for which the relative cell viability was determined as 0.789.
The result for `NC(N)=NN=Cc1cccc(Cl)c1Cl` [Raphin1] reads 0.72.
Consider `C=CC[S+]([O-])C[C@H](N)C(=O)O` (stereo partly specified) [Alliin], for which the relative cell viability was determined as 1.04.

The values are drawn from the supplement of paper PMC9492666.
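Further: viability read out with the CCK-8 kit in 96-well plates, screening a set of 303 compounds acting on lipid metabolism targets.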
